Some of the results follow. No count for the full screen is at hand.
Biological target: furin, P09958
Test: furin cleavage Z-score vs untreated control; higher = more cleavage, active = 3.5 or more, inactive = 1 or less, 8 variable residues between constant flanks
Method in brief: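 Abundance of DNA freed from bead-bound 8-mer peptide–cDNA fusions by purified furin was measured as sequencing read counts after PCR adapter tagging. Cutting ran 7.5, 15 or 30 min in 0.01 ml of 50 mM HEPES pH 7.5 with CaCl2 and NaCl at 1:10 enzyme:substrate. The cleavage Z-score expresses these log counts against furin-free reactions after lowess adjustment and median absolute deviation scaling.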

furin, P09958, sequence (P09958 whole entry): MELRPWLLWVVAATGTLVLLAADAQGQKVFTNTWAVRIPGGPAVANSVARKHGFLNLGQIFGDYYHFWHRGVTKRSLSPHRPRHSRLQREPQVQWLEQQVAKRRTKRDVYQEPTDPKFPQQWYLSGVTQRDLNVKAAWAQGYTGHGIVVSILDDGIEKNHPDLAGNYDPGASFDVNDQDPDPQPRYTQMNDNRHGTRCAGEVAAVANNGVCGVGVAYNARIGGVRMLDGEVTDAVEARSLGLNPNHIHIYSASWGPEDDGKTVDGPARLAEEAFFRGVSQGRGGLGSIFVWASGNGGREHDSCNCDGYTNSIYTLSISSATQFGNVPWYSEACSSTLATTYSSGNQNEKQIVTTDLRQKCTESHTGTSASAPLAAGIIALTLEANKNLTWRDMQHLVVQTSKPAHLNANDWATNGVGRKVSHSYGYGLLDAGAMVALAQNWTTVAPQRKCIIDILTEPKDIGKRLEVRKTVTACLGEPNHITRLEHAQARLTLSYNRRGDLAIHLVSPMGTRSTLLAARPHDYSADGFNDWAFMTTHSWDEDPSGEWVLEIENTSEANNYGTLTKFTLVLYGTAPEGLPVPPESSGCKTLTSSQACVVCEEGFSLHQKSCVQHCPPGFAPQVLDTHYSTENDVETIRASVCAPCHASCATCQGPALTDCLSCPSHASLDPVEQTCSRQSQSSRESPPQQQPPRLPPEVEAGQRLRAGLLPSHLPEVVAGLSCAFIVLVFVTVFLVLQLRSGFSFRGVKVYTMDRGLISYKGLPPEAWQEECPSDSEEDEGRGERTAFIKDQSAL

Sequence	furin cleavage Z-score (7.5 min)	furin cleavage Z-score (15 min)	furin cleavage Z-score (30 min)
CASKFGYGAKAGNASASA [HC1420]	0.531 (inactive)	0.331 (inactive)	-1.23 (inactive)
CALAPGAKQNAGNASASA [HC362]	0.735 (inactive)	-0.827 (inactive)	0.525 (inactive)
CAVVCCSMSQAGNASASA [HC2102]	-0.199 (inactive)	0.851 (inactive)	0.49 (inactive)
CATKLITWGAAGNASASA [HC651]	0.877 (inactive)	-0.214 (inactive)	-0.337 (inactive)
CALYGNEGCGAGNASASA [HC203]	-0.0812 (inactive)	1.22	0.228 (inactive)
CARRHVGPGEAGNASASA [HC1112]	-0.341 (inactive)	-0.961 (inactive)	-0.867 (inactive)
CARRRRHAGEAGNASASA [FS-2404]	6.46 (active)	4.9 (active)	5.66 (active)
CARRRRHPDDAGNASASA [FS-3063]	3.1	4.81 (active)	3.91 (active)
CARRRRHPDEAGNASASA [FS-1785]	5.6 (active)	5.56 (active)	4.6 (active)
CATDNLKCPCAGNASASA [HC1214]	0.631 (inactive)	-2.12 (inactive)	-1.25 (inactive)
CATEEAIYQCAGNASASA [HC1488]	0.306 (inactive)	-0.635 (inactive)	1.07
CAQTLLFNILAGNASASA [HC1063]	0.309 (inactive)	-0.599 (inactive)	0.404 (inactive)
CATTSCSGSWAGNASASA [HC1877]	-0.56 (inactive)	-0.299 (inactive)	-0.313 (inactive)
CAEGPCHRPSAGNASASA [HC2336]	0.811 (inactive)	0.167 (inactive)	0.259 (inactive)
CARPFRYKRKAGNASASA [FS-1402]	7.84 (active)	8.54 (active)	7.38 (active)
CARPYRCKIKAGNASASA [FS-3032]	-0.856 (inactive)	-0.224 (inactive)	1.6
CARPFRSFVPAGNASASA [FS-2499]	0.343 (inactive)	1.12	0.335 (inactive)
CAIITRYKRKAGNASASA [FS-338]	6.56 (active)	6.04 (active)	6.05 (active)
CANSSPPVVPAGNASASA [HC767]	-0.356 (inactive)	1.59	-0.293 (inactive)
CAGVWRVDGIAGNASASA [HC1169]	-0.937 (inactive)	0.416 (inactive)	-0.826 (inactive)
CANCTTPCSGAGNASASA [HC1961]	-0.578 (inactive)	-3.89 (inactive)	1.28
CAMKYEIASEAGNASASA [NG5]	-0.26 (inactive)	-1.67 (inactive)	0.146 (inactive)

Sequence	furin cleavage Z-score (7.5 min)	furin cleavage Z-score (15 min)	furin cleavage Z-score (30 min)
CARHRKNVDRAGNASASA [FS-1716]	-0.386 (inactive)	1.53	1.32
CARGYKGVWRAGNASASA [HC1167]	0.51 (inactive)	0.617 (inactive)	-0.00561 (inactive)
CARHARQASEAGNASASA [FS-3155]	1.74	4.48 (active)	5.03 (active)
CARHARFGKKAGNASASA [FS-2210]	0.851 (inactive)	-1.52 (inactive)	1.21
CARVARTVDRAGNASASA [FS-2469]	5.8 (active)	7.75 (active)	8.43 (active)
CARHARNVDRAGNASASA [FS-1953]	6.92 (active)	10.7 (active)	9.36 (active)
CARPAREVDRAGNASASA [FS-2356]	5.34 (active)	5.29 (active)	4.96 (active)
CATPPCSGSWAGNASASA [HC1859]	-0.56 (inactive)	-0.533 (inactive)	-0.721 (inactive)
CAFLLLADARAGNASASA [HC522]	-0.934 (inactive)	-0.696 (inactive)	-0.66 (inactive)
CAPLLYRLGAAGNASASA [HC972]	0.619 (inactive)	-1.01 (inactive)	0.0559 (inactive)
CAMAKNEVFCAGNASASA [HC1440]	0.471 (inactive)	0.162 (inactive)	0.531 (inactive)
CAGCNCSIYPAGNASASA [HC312]	0.264 (inactive)	-0.894 (inactive)	0.418 (inactive)
CAITARYHRDAGNASASA [FS-805]	2.27	3.38	4.17 (active)
CAIVARNHRDAGNASASA [FS-1537]	4.29 (active)	3.17	2.88
CAPWNRKNRQAGNASASA [FS-1604]	-0.25 (inactive)	0.846 (inactive)	3.14
CASKRRDKRWAGNASASA [FS-193]	8.33 (active)	9.38 (active)	9.36 (active)
CASSRRDSSWAGNASASA [FS-3138]	-0.452 (inactive)	-0.483 (inactive)	-0.978 (inactive)
CAGKRRSRRQAGNASASA [FS-1456]	9.9 (active)	10.6 (active)	6.67 (active)
CARKPKRKRWAGNASASA [FS-1400]	8.47 (active)	10.9 (active)	7.59 (active)
CARKPRVKRPAGNASASA [FS-1261]	1.31	0.832 (inactive)	1.57
CAHKHRSNRQAGNASASA [FS-1337]	1.05	3.88 (active)	1.67
CATTPCSGRWAGNASASA [HC1913]	-1.94 (inactive)	0.288 (inactive)	-0.595 (inactive)

— the supplement of paper PMC3545927
